PubChem BioAssay (NCATS)
Results filed as inconclusive are left out. Values without a mark were called inactive. The source made the active and inactive calls. Calls follow the shape of the dose curve; as a rule, active = well fitted inhibition curve with a large enough effect; inconclusive = small, poorly fitted or top-dose-only effect; inactive = flat fitted curve, though single readings scatter.

Target: Calcium and integrin-binding protein 1 (Homo sapiens) (UniProt Q99828)
Test: Primary qHTS for Identification of Calcium Integrin Binding Protein 1 (CIB1) Competitor (AID 1508620); also: top concentration of the series differs between compounds
Settings: CIB1-GST / FITC-alphaIIb peptide fluorescence polarization; series mostly up to 114 µM; activity change, negative = inhibition: at the top concentration
Procedure, shortened: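 Fluorescence polarization competition: GST-tagged CIB1 (1 uM final) preincubated with compound 15 min at room temperature, then FITC-labelled alphaIIb peptide (100 nM final) added. After 15 min at room temperature, polarization read at Ex 480/Em 540.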
% is scaled to controls: 0 for no effect and ±100 for the full control effect.

Chain of Calcium and integrin-binding protein 1 (Homo sapiens) (Q99828 whole entry, looked up): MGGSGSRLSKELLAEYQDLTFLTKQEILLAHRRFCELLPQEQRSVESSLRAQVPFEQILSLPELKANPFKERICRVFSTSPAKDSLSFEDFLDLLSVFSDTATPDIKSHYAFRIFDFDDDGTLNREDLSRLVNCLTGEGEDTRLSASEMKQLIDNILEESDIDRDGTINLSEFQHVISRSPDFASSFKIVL

Row | Compound | activity change, negative = inhibition | Potency
1 | Cc1cc2c(s1)c1cnn(Cc3ccc(F)c(Cl)c3)c(=O)c1n2C | 0.767% | –
2 | Cc1cc(C)nc(NC(=C(C#N)C#N)N2CCN(c3cccc(C(F)(F)F)c3)CC2)c1 | – | inactive
3 | N#Cc1ccc(-c2ccc(C3Nc4ccccc4C(=O)N3O)o2)cc1 (stereo not given) | -7.59% | –
4 | O=C(Nc1ccc(Cl)c(Cl)c1)Nc1nnc(-c2ccc(F)cc2)s1 | 3.35% | –
5 | CS(=O)(=O)c1ccc(-c2csc(N3CCC(C(N)=O)CC3)n2)cc1 | 6.89% | –
6 | O=C1CCCC2=C1C1(CCCC1)N=C(Nc1nc3cc(-c4ccccc4)ccc3o1)N2 | -15.8% | –
7 | COc1cccc(C)c1NC(=O)C(OC(=O)CNC(=O)c1ccccc1)c1ccccc1 (stereo not given) | 3.84% | –
8 | Cc1cnc(-c2ccccc2CO)nc1NCC1CCN(c2cccnc2)CC1 | 2.79% | –
9 | COc1cc(O)c(C(CC(=O)N2CCCC(C(=O)c3ccccc3)C2)c2ccc3c(c2)OCO3)c(OC)c1 (stereo not given) | 8.78% [at 228 µM] | –
10 | COc1cc(-c2ccc3ncnc(NCc4nc(C)cs4)c3c2)cc(OC)c1OC | -5.4% | –
11 | CN(C)C(=O)c1cccc(-c2csc(N3CCC(C(N)=O)CC3)n2)c1 | 2.55% | –
12 | CC(=O)NC(c1cc(Cl)c2ccccc2c1O)C1CC1 (stereo not given) | -0.272% | –
13 | CC(=O)c1cccc(-c2csc(N3CCC(C(N)=O)CC3)n2)c1 | -2.67% | –
14 | COc1ccc(-c2no[n+]([O-])c2C#N)cc1 | 4.04% | –
15 | CN(CCc1ccco1)c1ncnc2ccc(-c3ccc4c(c3)OCO4)cc12 | -3.33% | –
16 | O=C1CCc2cc(Cl)c(S(=O)(=O)Nc3ccc(Cl)c(Cl)c3)cc2N1 | -12.7% | –
17 | O=S(=O)(NCCCCNS(=O)(=O)c1c(F)cccc1F)c1ccc2c(c1)OCCO2 | -5.32% | –
18 | CN1CCN(c2cccc(CNc3nn4c(=O)c5ccccc5nc4s3)c2)CC1 | -14% | –
19 | COc1cc(O)c(C(CC(=O)N2CCC(c3ccccc3)CC2)c2ccc3c(c2)OCO3)c(OC)c1 (stereo not given) | -0.653% [at 228 µM] | –
20 | FC(F)(F)c1cccc(Nc2ccc(CNc3nc(-c4ccccc4C(F)(F)F)nc4ccccc34)cc2)c1 | 4.13% | –

Row | Compound | activity change, negative = inhibition | Potency
21 | Cc1cc(C)nc(NC(=S)N2CCN(c3ccc4c(c3)OCO4)CC2)c1 | -12.2% | –
22 | NC(=O)c1ccccc1C[C@H](C(=O)O)N1C(=O)c2ccc(C(=O)O)cc2C1=O | 0.11% | –
23 | Cc1ccc(OCCn2c(CCNC(=O)Cc3cccc4ccccc34)nc3ccccc32)cc1 | 21.4% | –
24 | COc1ccc(-c2nnc3n2N=C(c2ccc(OC)c(OC)c2)CS3)c(OC)c1 | 2.85% | –
25 | Cc1cc(-c2ccccc2)n2ncc(C(=O)Nc3ccccc3Sc3ccccc3)c2n1 | -0.203% | –
26 | S=C(Nc1cc(Cl)ccn1)N1CCN(c2ccc3ccccc3n2)CC1 | -4.92% | –
27 | COc1ccc(C2Nc3ccccc3C(=O)N2CCCN(C)C)cc1COc1ccc(NC(C)=O)cc1 (stereo not given) | -0.487% | –
28 | Cc1cc(NS(=O)(=O)c2ccc(N(C)C(=O)Cc3ccc(Cl)c(Cl)c3)cc2)no1 | -10.6% | –
29 | COc1ccccc1N1C(=O)c2ccccc2C1=O | 0.214% | –
30 | COc1ccc(C2c3c(N)nc(Cc4ccccc4)nc3Oc3ccc4ccccc4c32)cc1OC (stereo not given) | 5.34% | –
31 | Cc1cc(C)n2ncc(C(=O)Nc3ccc(C)c(C)c3)c2n1 | 5.65% | –
32 | COc1ccc(NC(=O)c2cnn3c(C)cc(C)nc23)cc1 | 2.74% | –
33 | COc1ccc(S(=O)(=O)N2CCN(S(=O)(=O)c3ccc4c(c3)OCCO4)CC2)cc1 | – | inactive
34 | Cc1ccc(OCCn2c(CCNC(=O)Cc3ccccc3)nc3ccccc32)cc1 | 26.5% | –
35 | Cc1cccc(-n2cnc3cc(C(=O)N4CCCCC4)ccc32)c1 | -1.74% | –
36 | CC1(C)CC2CC(C)(CN2S(=O)(=O)c2ccc(C(=O)Nc3ccc(Cl)cc3)cc2)C1 (stereo not given) | 8.09% | –
37 | Fc1cccc(CNc2ncnc3ccc(-c4ccc5c(c4)OCO5)cc23)c1 | 4.84% | –
38 | c1nc(NCCc2cnc[nH]2)c2cc(-c3ccc4c(c3)OCO4)ccc2n1 | – | inactive
39 | O=C(O)c1ccccc1OC1=NS(=O)(=O)c2ccccc21 | 1.4% | –
40 | Fc1ccc(-c2ccc(Nc3nc(-c4ccncc4)nc4ccccc34)cc2F)cc1 | 4.1% | –
